In the library only some 2.4% were active in any assay of this set; here they are far more common.
SENP8 block-1 – human SENP8 protease inhibitors, primary screen, biochemical, fluorescence, Nedd8 protein substrate, uHTS; recombinant SENP8; inhibition, % at 20 µM; 360,000 tested, 0.64% active; in the data active = inhibition mostly above about 40%, no sharp cut-off; inactive = mostly below about 27%
Target sequence (Q96LD8 whole entry, looked up): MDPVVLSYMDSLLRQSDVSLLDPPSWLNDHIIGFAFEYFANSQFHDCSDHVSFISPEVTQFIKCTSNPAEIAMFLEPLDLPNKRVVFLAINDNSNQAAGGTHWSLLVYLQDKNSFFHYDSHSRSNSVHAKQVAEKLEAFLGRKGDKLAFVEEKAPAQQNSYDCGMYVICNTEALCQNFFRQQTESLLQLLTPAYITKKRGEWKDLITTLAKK
SENP8 block-2 – SENP8 protease inhibitors, primary screen, biochemical, luminescence; AID 2540, 2010; Sentrin-specific protease 8 (Homo sapiens), Q96LD8; purified SENP8, Z-RLRGG-aminoluciferin cleavage; inhibition, % at 10 µM; 330,000 tested, 1.2% active; in the data active = inhibition above about 50%
SENP6 block – SENP6 protease inhibitors, primary screen, biochemical, luminescence, uHTS. Sentrin-specific protease 6 (Homo sapiens), Q9GZR1. Recombinant SENP6 catalytic domain, aminoluciferin luminescence. inhibition, % at 10 µM. 330,000 tested, 1.8% active. AID 2599, 2010;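 active = inhibition above about 50% at the single tested dose, limit read from the data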;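 note: plate controls were DMSO wells with enzyme for no effect and DMSO wells lacking enzyme for full effect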
Platelet DG rel – inhibitors of platelet dense granule secretion, primary screen, cell-based, MLPCN, human platelets; AID 1663, 2009; inhibition, %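 (compounds screened at 7.5 µM in platelet-rich plasma)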; 300,000 tested, 0.22% active; human platelet-rich plasma, SFLLRN dense granule ATP release, luminescence;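 active = mean replicate score, as percent of positive control, at or above 50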
SENP7 block – SENP7 protease inhibitors, primary screen, biochemical, luminescence, uHTS. recombinant SENP7, Z-RLRGG-aminoluciferin luminescence, 40 min. 330,000 tested, 1.5% active. AID 434973, 2010. inhibition, % at 5 µM. Sentrin-specific protease 7 (Homo sapiens), Q9BQF6;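 active = inhibition above about 50% at the single test dose, limit read from the data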;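 note: plate controls were DMSO with enzyme for no effect and no enzyme buffer wells for full effect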
SENP8 conf – SENP8 protease inhibitors, retest, confirmation, biochemical, luminescence, single concentration | shares compounds with SENP7 block | Recombinant SENP8, Z-RLRGG-aminoluciferin luminescence, 60 min | inhibition, % at 12.5 µM | 6,200 tested, 40% active | AID 488912, 2010;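 active = mean inhibition across replicates above about 50%, limit read from the data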
SENP6 confirm – SENP6 protease inhibitors, confirmation, biochemical, luminescence, single concentration; shares compounds with SENP7 block; recombinant SENP6, Z-RLRGG-aminoluciferin luminescence; inhibition, % at 12.5 µM; 6,200 tested, 58% active; AID 488915, 2010
SENP7 confirm – SENP7 protease inhibitors, retest, confirmation, biochemical, luminescence, single concentration; shares compounds with SENP7 block; recombinant SENP7, Z-RLRGG-aminoluciferin luminescence, 40 min; inhibition, % at 12.5 µM; 6,200 tested, 69% active
Casp3 SENP sel – caspase-3 protease inhibitors, confirmation, selectivity assay for SENP inhibitor project, biochemical, single concentration. shares compounds with SENP7 block. purified caspase-3, Z-DEVD-aminoluciferin luminescence, 60 min. inhibition, % at 12.5 µM. 6,200 tested, 60% active;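 active = mean inhibition above about 50%, limit read from the data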;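 note: plate controls were enzyme with DMSO for no effect and wells without caspase-3 for full effect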
Target sequence (P42574 28-227 limits assumed): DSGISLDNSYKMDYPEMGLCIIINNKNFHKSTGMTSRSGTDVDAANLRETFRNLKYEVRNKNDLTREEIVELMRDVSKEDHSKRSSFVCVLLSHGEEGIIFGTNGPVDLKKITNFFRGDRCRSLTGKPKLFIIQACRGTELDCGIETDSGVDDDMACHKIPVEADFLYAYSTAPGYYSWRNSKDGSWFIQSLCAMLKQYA
SENP luc ctr – interferes with luciferase luminescence in SENP counter-screen; AID 488919; 6,200 tested, 39% active; shares compounds with SENP7 block; Pre-incubated SENP8/Z-RLRGG-aminoluciferin, luciferase luminescence interference; inhibition, % at 12.5 µM;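 active = mean inhibition above about 50% when retested at one dose, limit read from the data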;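 note: plate controls were DMSO wells with completed reaction for no effect and substrate without enzyme for full effect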
An asterisk follows results filed as active.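 Rule for the calls, unless noted: active = mean inhibition above about 50% in the one-dose retest (limit read from the data); inactive = the rest.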

What do the screens show for `COc1ccc(Nc2nc3ccccc3n2C)cc1`?
SENP8 block-1: 12.2; SENP8 block-2: 32.7; SENP6 block: 55.5*; Platelet DG rel: 4.9; SENP7 block: 34.8; SENP8 conf: 20.6; SENP6 confirm: 22.4; SENP7 confirm: 69.0*; Casp3 SENP sel: 71.5*; SENP luc ctr: 48.9

What do the screens show for `CS(=O)(=O)c1ccccc1-c1nc(-c2cccc(Cl)c2)no1`?
SENP8 block-1: 8.7; SENP8 block-2: -3.1; SENP6 block: -21.6; Platelet DG rel: 11.6; SENP7 block: -1.2

Results for Cc1nc2ccc(NC(=O)CCC3CCCC3)cc2s1 ?
SENP8 block-1: 8.7; SENP8 block-2: -7.8; SENP6 block: -13.7; Platelet DG rel: -2.9; SENP7 block: 3.4

How did Cc1cccc(C(=O)NNC(=O)c2ccc(Cl)cc2)c1O do in these assays?
SENP8 block-1: 1.0; SENP8 block-2: 29.5; SENP6 block: 54.7*; Platelet DG rel: -9.1; SENP7 block: 30.7; SENP8 conf: 52.3*; SENP6 confirm: 47.9; SENP7 confirm: 77.3*; Casp3 SENP sel: 71.1*; SENP luc ctr: 62.2*

What do the screens show for `Cc1cccc(C)c1NC(=O)C1(C)CN(S(C)(=O)=O)CC(=O)N1CCc1c[nH]c2ccccc12` (configuration not stated)?
SENP8 block-1: 19.0

Results for CCOc1ccc(C(=O)NCCc2ccccc2)cc1 ?
SENP8 block-1: 14.0; SENP8 block-2: 51.8*; SENP6 block: 64.2*; Platelet DG rel: 6.8; SENP7 block: 55.7*; SENP8 conf: 59.3*; SENP6 confirm: 59.6*; SENP7 confirm: 82.0*; Casp3 SENP sel: 80.3*; SENP luc ctr: 33.6

How did Oc1ccc(CCc2ccccn2)cc1 do in these assays?
SENP8 block-1: -6.6

Results for O=C(Nc1ccc(NC(=O)C2CC2)cn1)c1ccccc1 ?
SENP8 block-1: 9.5; SENP8 block-2: 31.8; SENP6 block: 65.1*; Platelet DG rel: 22.1; SENP7 block: 45.3; SENP8 conf: 54.9*; SENP6 confirm: 53.3*; SENP7 confirm: 77.4*; Casp3 SENP sel: 84.5*; SENP luc ctr: 8.3

What do the screens show for `O=C(NCCO)c1ccc(CSc2nc3ccccc3[nH]2)cc1`?
SENP8 block-1: 3.2; SENP8 block-2: -2.6; SENP6 block: -9.1; Platelet DG rel: 6.9; SENP7 block: 5.2

Results for CCn1c(/C=C/c2ccccc2)nc2ccccc21 ?
SENP8 block-1: -270.2; SENP8 block-2: 85.4*; SENP6 block: 96.7*; Platelet DG rel: 7.9; SENP7 block: 91.6*; SENP8 conf: 94.0*; SENP6 confirm: 94.4*; SENP7 confirm: 101.2*; Casp3 SENP sel: 93.9*; SENP luc ctr: 95.3*

How did O=C(c1ccccc1F)N1CCN(c2ccc([N+](=O)[O-])c(NCC3CCCO3)c2)CC1 (configuration not stated) do in these assays?
SENP8 block-1: 23.7; SENP8 block-2: 4.3; SENP6 block: 2.2; Platelet DG rel: -3.9; SENP7 block: 53.8*; SENP8 conf: -12.3; SENP6 confirm: -7.5; SENP7 confirm: -10.1; Casp3 SENP sel: 2.8; SENP luc ctr: -2.4

Results for O=C(Nc1ccccc1)Nc1cccc2cccnc12 ?
SENP8 block-1: 8.3; SENP8 block-2: 59.6*; SENP6 block: 42.1; Platelet DG rel: 8.5; SENP7 block: 73.5*; SENP8 conf: 79.8*; SENP6 confirm: 80.1*; SENP7 confirm: 94.2*; Casp3 SENP sel: 58.6*; SENP luc ctr: 77.2*

How did Fc1ccc(Cn2ccc(-c3cnc(-c4ccccc4)s3)n2)cc1 do in these assays?
SENP8 block-1: -491.1; SENP8 block-2: -7.7; SENP6 block: 12.2; Platelet DG rel: 2.6; SENP7 block: 20.6

Results for O=C(CSc1nnc(NC(=O)c2c(F)cccc2F)s1)Nc1ccc(F)cc1 ?
SENP8 block-1: -2.4; SENP8 block-2: -7.7; SENP6 block: -25.8; Platelet DG rel: 0.8; SENP7 block: -12.1

What do the screens show for `CSc1nsc(NC(=O)OCc2ccc(Cl)cc2)n1`?
SENP8 block-1: 5.9; SENP8 block-2: 5.0; SENP6 block: 29.5; Platelet DG rel: -0.6; SENP7 block: -4.9

How did O=C(COC(=O)Cn1cnc2ccccc21)Nc1cc2c(cc1Cl)C(=O)c1ccccc1C2=O do in these assays?
SENP8 block-1: 15.5; SENP8 block-2: 60.6*; SENP6 block: 70.6*; Platelet DG rel: -0.7; SENP7 block: 90.2*; SENP8 conf: 57.6*; SENP6 confirm: 66.7*; SENP7 confirm: 85.5*; Casp3 SENP sel: 73.4*; SENP luc ctr: 13.9

How did COc1ccccc1NC(=S)NCc1cccnc1 do in these assays?
SENP8 block-1: 16.8; SENP8 block-2: -1.1; SENP6 block: 4.6; Platelet DG rel: -2.0; SENP7 block: 2.3

What do the screens show for `O=C1Nc2cccnc2N(C(=O)CCl)c2ccccc21`?
SENP8 block-1: 9.3; SENP8 block-2: -13.0; SENP6 block: 11.0; Platelet DG rel: -7.7; SENP7 block: -6.1

What do the screens show for `O=C(/C=C/c1cc(Br)ccc1F)Nc1cccnc1`?
SENP8 block-1: 12.7; SENP8 block-2: -3.5; SENP6 block: 12.2; Platelet DG rel: -7.2; SENP7 block: 11.9

Results for O=C(/C=C/Nc1ccc(F)cc1F)c1cccs1 ?
SENP8 block-1: -138.5; SENP8 block-2: 97.0*; SENP6 block: 96.3*; Platelet DG rel: 36.0; SENP7 block: 98.7*; SENP8 conf: -7.9; SENP6 confirm: 99.7*; SENP7 confirm: 103.5*; Casp3 SENP sel: 97.8*; SENP luc ctr: 26.8
